Experimental findings from PubChem BioAssay are described below.

Test [1] is described as follows: antimalarial activity against Dd2 strain (AID 2302;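 active = growth inhibition above 50% at the single 2 µM test dose, taken to imply half-maximal potency below 2 µM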;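 also: 0% = DMSO untreated growth and 100% = chloroquine plus artemisinin killed control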). To be noted: P. falciparum Dd2 in RBCs, LDH growth readout, 72 h; at 2 µM; stronger effect = higher value.
Test [2] is described as follows: human hepatoma cell viability loss – ATP luminescence, cytotoxicity control for P. falciparum antimalarial project, primary screen (AID 2303;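 active = inhibition above 50%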;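 also: 0% = DMSO wells and 100% = digitonin-killed cells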). To be noted: HepG2 viability, 24-48 h, at 10 µM, stronger effect = higher value.
Test [3] concerns the target L-lactate dehydrogenase (Plasmodium falciparum (isolate CDC / Honduras)) (UniProt Q27743). In words: PfLDH activity inhibition – cell lysate, 3D7 strain, counter-screen for P. falciparum growth inhibition project (AID 2304).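 Also: 0% = vehicle and 100% = reference inhibitor.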 The following applies: P. falciparum 3D7 crude extract, LDH APAD/NBT absorbance; at 2 µM; stronger effect = higher value. A general note: A counterscreen serves to expose hits that act by an unwanted route or on another target.

Test [4] in a line: inhibition of 3D7 malaria parasite growth – strain 3D7 (AID 2306).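 Also: 0% = DMSO wells and 100% = chloroquine plus artemisinin control wells.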 The following applies: P. falciparum 3D7 erythrocytic growth, LDH absorbance, 72 h; at 2 µM; stronger effect = higher value.
In test [5] the target is Calcium-dependent protein kinase 1 (Plasmodium falciparum (isolate 3D7)) (UniProt P62344). Nature of the test: PfCDPK1 kinase inhibitors, biochemical, TCAMS library (AID 1159585; cut-off not given, nearly all actives have IC50 up to about 0.98 µM;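 also: inhibitors leave more ATP so luminescence rises with inhibition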). The following applies: recombinant PfCDPK1, Kinase-Glo ATP depletion luminescence. For orientation: Kinase-Glo reads ATP consumption through a luciferase reaction.
Calcium-dependent protein kinase 1 (Plasmodium falciparum (isolate 3D7)), sequence (P62344 whole entry, looked up): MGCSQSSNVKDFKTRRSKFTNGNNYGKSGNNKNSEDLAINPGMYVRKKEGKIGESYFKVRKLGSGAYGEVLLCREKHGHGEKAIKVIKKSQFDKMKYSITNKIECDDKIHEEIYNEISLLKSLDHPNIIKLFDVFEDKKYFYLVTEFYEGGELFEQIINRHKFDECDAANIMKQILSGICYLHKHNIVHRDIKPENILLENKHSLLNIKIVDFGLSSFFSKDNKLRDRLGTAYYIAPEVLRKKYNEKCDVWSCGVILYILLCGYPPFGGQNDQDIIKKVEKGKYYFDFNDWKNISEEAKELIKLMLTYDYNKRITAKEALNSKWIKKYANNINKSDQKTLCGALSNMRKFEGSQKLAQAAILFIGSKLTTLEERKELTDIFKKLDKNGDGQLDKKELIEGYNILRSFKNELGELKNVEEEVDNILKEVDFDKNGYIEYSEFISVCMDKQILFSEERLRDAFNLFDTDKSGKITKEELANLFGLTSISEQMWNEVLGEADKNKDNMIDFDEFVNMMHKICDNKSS
In test [6] the target is Plasmodium falciparum protein kinase 6 (PK6, PF3D7_1337100) (UniProt Q8IDW1). In words: PfPK6 kinase inhibitors, biochemical, TCAMS library (AID 1159586). To be noted: recombinant PfPK6, Kinase-Glo ATP depletion luminescence.
Plasmodium falciparum protein kinase 6 (PK6, PF3D7_1337100), sequence (Q8IDW1 1-305): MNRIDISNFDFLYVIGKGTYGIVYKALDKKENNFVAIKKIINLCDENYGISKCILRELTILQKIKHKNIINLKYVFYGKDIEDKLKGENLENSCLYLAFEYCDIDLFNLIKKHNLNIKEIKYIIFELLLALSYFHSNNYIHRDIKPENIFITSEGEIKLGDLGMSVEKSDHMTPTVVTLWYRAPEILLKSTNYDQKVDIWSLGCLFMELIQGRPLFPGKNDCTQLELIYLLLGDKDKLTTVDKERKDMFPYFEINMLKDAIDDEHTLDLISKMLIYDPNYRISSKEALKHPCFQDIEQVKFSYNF
Test [7] addresses Protein kinase 7 (PK7), Plasmodium falciparum 3D7 (PF3D7_0213400) (UniProt Q7YTF7). In words: inhibition of Plasmodium PK7 catalytic activity – biochemical, TCAMS antimalarial set, Kinase-Glo luminescence (AID 1159587). The following applies: recombinant PfPK7, Kinase-Glo ATP depletion luminescence.
Test [8] concerns the target Calcium-dependent protein kinase 4 (Plasmodium falciparum (isolate 3D7)) (UniProt Q8IBS5). Nature of the test: PfCDPK4 kinase inhibitors, biochemical, TCAMS library (AID 1159588; cut-off not given, nearly all actives have IC50 up to about 0.91 µM). The following applies: recombinant PfCDPK4, Kinase-Glo ATP depletion luminescence.

Structures are written as SMILES. Unmarked numbers belong to inactive results. For some of these results: Results with a measured potency or affinity are listed apart. The source made the active and inactive calls. Unless noted, no rule for the calls is given here.

L-lactate dehydrogenase (Plasmodium falciparum (isolate CDC / Honduras)), sequence (Q27743 whole entry, looked up): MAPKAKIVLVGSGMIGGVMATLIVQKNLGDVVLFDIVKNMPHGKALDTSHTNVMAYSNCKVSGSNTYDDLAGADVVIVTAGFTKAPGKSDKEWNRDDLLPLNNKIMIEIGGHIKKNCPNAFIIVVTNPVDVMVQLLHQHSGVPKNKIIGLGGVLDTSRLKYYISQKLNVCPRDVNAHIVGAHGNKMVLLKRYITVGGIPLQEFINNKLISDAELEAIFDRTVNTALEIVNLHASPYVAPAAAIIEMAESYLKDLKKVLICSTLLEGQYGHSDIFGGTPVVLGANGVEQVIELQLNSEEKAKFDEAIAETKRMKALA
Calcium-dependent protein kinase 4 (Plasmodium falciparum (isolate 3D7)), sequence (Q8IBS5 whole entry, looked up): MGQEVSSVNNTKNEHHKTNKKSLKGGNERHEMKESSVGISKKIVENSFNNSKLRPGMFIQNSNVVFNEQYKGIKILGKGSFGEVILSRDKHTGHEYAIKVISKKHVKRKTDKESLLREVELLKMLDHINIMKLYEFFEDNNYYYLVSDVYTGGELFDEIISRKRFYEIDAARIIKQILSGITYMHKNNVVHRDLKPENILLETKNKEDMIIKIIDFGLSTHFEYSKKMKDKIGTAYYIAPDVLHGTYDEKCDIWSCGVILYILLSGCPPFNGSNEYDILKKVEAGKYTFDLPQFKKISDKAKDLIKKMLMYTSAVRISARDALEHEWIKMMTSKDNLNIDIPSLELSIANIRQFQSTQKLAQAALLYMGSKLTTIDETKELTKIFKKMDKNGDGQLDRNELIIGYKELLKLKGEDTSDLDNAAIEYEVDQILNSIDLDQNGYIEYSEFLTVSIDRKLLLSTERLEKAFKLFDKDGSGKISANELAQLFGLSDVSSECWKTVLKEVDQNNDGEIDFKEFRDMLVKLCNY
Protein kinase 7 (PK7), Plasmodium falciparum 3D7 (PF3D7_0213400), sequence (Q7YTF7 1-343): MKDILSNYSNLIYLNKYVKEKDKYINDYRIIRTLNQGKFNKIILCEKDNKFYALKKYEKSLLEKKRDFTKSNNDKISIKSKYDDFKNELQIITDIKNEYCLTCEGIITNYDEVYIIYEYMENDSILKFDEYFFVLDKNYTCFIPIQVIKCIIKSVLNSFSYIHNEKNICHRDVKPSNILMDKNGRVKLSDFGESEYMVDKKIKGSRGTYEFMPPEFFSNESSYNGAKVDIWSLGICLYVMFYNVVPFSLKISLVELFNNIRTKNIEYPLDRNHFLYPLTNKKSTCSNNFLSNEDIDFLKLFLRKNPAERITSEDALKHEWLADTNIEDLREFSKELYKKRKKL

Turning to `Nc1nc2c(ncn2COC2COP(=O)(O)OC2)c(=O)[nH]1` (stereo not given), the growth inhibition in test [1] is 54% (active); in test [4], 81% (active). Moreover, the inhibition in test [2] and in test [3] was 7% each time. The result in test [5], in test [6], in test [7] and in test [8] was inactive.
With `Cc1ccc(C)c(-n2c(SCC(=O)Nc3ccc(C(N)=O)cc3)nnc2-c2cccc(Cl)c2)c1`, the growth inhibition was 91% (active) in test [1] and 92% (active) in test [4]. In addition, the inhibition in test [2] was 6%; in test [3], 4%. Also, the outcome in test [5], in test [6], in test [7] and in test [8] was inactive.
Take `CCc1ccc2nc(-c3ccc(F)cc3)nc(SCC(=O)Nc3sc(C)c(C)c3C#N)c2c1`: the growth inhibition in test [1] is 5%; in test [4], 98% (active). Further, the inhibition is -15% in test [2] and 1% in test [3]. Further, the outcome in test [5], in test [6], in test [7] and in test [8] was inactive.
Regarding `CCOC(=O)C1=C(C)NC2=C(C(=O)CC(C)(C)C2)C1c1ccc(Br)cc1` (stereo not given), the growth inhibition in test [1] is 66% (active); in test [4], 90% (active). Also, the inhibition is 0% in test [2] and 2% in test [3]. Moreover, the result in test [5], in test [6], in test [7] and in test [8] was inactive.
As for `COCCn1c(-c2cccc(Cl)c2)nn(-c2ccc([N+](=O)[O-])cc2Cl)c1=S`, the figures for the growth inhibition in test [1] and in test [4] were 99% (active) and 100% (active), respectively. The inhibition in test [2] is 2%; in test [3], -2%. Also, the outcome in test [5], in test [6], in test [7] and in test [8] was inactive.
As to `CCCCCCCCN1CCCN(C(=O)c2cccc(NC(=O)Nc3ccc4ccccc4c3)c2)CC1`, the growth inhibition in test [1] is 39%; in test [4] it was 97% (active). Besides, the inhibition in test [2] was 39%; in test [3] it was 1%. For the same molecule, the outcome in test [5], in test [6], in test [7] and in test [8] was inactive.
With `Cc1ccccc1C1CCN(C2CCC(NC(=O)/C=C/c3cccc(Cl)c3)CC2)CC1` (stereo not given), the growth inhibition in test [1] is 34%; in test [4], 98% (active). Also, the inhibition in test [2] is 70% (active); in test [3] it was -3%. Also, the outcome in test [5], in test [6], in test [7] and in test [8] was inactive.
As to `CCN(CC)CCN(Cc1ccc(-c2ccc(C(F)(F)F)cc2)cc1)C(=O)Cn1cc(CCCCc2cccc(F)c2F)c(=O)c2ccccc21`, the growth inhibition in test [1] is 22%; in test [4] it was 90% (active). For the same molecule, the inhibition in test [2] is 18%; in test [3], -5%. The outcome in test [5], in test [6], in test [7] and in test [8] was inactive.
Consider `CN1CCCN(Cc2cccc(-c3ccc(NC(=O)c4cccc(C#N)c4)cc3)c2)CC1`, for which the growth inhibition in test [1] was 96% (active); in test [4] it was 102% (active). Also, the inhibition is 27% in test [2] and -6% in test [3]. The outcome in test [5], in test [6], in test [7] and in test [8] was inactive.
With `NC(N)=NN=Cc1c2ccc(Cl)cc2c(Cl)c2ccc(Cl)cc12`, the growth inhibition in test [1] was 90% (active); in test [4], 100% (active). The results for the inhibition in test [2] and in test [3] were 28% and 0%, respectively. Also, the result in test [5], in test [6], in test [7] and in test [8] was inactive.
In the case of `CC(CNC(=O)C(c1cc2ccccc2o1)N1CCN(C(c2ccccc2)c2ccccc2)CC1)c1ccccc1` (stereo not given), the growth inhibition in test [1] was 89% (active); in test [4], 99% (active). The inhibition in test [2] was 2%; in test [3], -5%. Also, the outcome in test [5], in test [6], in test [7] and in test [8] was inactive.
On to `COc1cc2nc(N3CCC(CNC(=O)c4ccc(-c5ccc(C(=O)N(C)C)cc5O)cc4)CC3)nc(N)c2cc1OC`, for which the growth inhibition in test [1] was 90% (active); in test [4], 101% (active). In addition, the inhibition in test [2] is 2%; in test [3], 3%. The result in test [5], in test [6], in test [7] and in test [8] was inactive.
Consider `Cc1cc(OCCCN2CCC(NS(=O)(=O)c3ccc(Cl)c(Cl)c3)CC2)c2ccccc2n1`, for which the values for the growth inhibition in test [1] and in test [4] were 35% and 96% (active), respectively. The inhibition in test [2] was 11%; in test [3] it was 1%. In addition, the outcome in test [5], in test [6], in test [7] and in test [8] was inactive.
Regarding `COc1ccc(N2CCN(CCCCNC(=O)c3ccc(NC(=O)c4ccc(OC(F)(F)F)cc4)cc3)CC2)c(OC)c1`, the growth inhibition in test [1] was 90% (active); in test [4], 101% (active). Also, the figures for the inhibition in test [2] and in test [3] were 36% and 5%, respectively. Moreover, the result in test [5], in test [6], in test [7] and in test [8] was inactive.
On to `Clc1ccc(OCc2ccccc2)c(-c2nc(-c3nc4ncc(Br)cc4[nH]3)cs2)c1`, for which the growth inhibition in test [1] is 77% (active); in test [4], 101% (active). In addition, the inhibition in test [2] is -7%; in test [3] it was -2%. The result in test [5], in test [6], in test [7] and in test [8] was inactive.
Consider `Cc1[nH]c2ccc(O)cc2c1C1CCN(CCCCCNC(=O)/C=C/c2ccc(Cl)c(Cl)c2)CC1`, for which the growth inhibition in test [1] is 1%; in test [4], 101% (active). The inhibition in test [2] was 33%; in test [3] it was 2%. In addition, the result in test [5], in test [6], in test [7] and in test [8] was inactive.
Take `O=C(Cc1ccccn1)Nc1cccc(-c2cccc(-c3nc4ccc(C(F)(F)F)cc4[nH]3)c2)c1`: the growth inhibition in test [1] is 22%; in test [4], 95% (active). For the same molecule, the inhibition in test [2] is 26%; in test [3], -2%. The result in test [5], in test [6], in test [7] and in test [8] was inactive.
As to `CS(=O)(=O)c1ccc2c(c1)CCN(CCC1CCC(NC(=O)C(=Cc3ccc(Cl)cc3Cl)c3ccc(-c4ccccc4)cc3)CC1)CC2` (stereo not given), the growth inhibition is 16% in test [1] and 81% (active) in test [4]. The inhibition in test [2] was 33%; in test [3], -1%. In addition, the outcome in test [5], in test [6], in test [7] and in test [8] was inactive.
Consider `COc1ccc(-n2nc(C(=O)NCCC3=CCCCC3)c3ccccc3c2=O)cc1`, for which the growth inhibition is 59% (active) in test [1] and 94% (active) in test [4]. For the same molecule, the values for the inhibition in test [2] and in test [3] were 0% and -4%, respectively. Besides, the result in test [5], in test [6], in test [7] and in test [8] was inactive.
With `COC(=O)C1=CNC=C(C(=O)OC)C1c1ccc(Cl)c([N+](=O)[O-])c1`, the growth inhibition is 79% (active) in test [1] and 93% (active) in test [4]. Moreover, the results for the inhibition in test [2] and in test [3] were -1% and -4%, respectively. Further, the outcome in test [5], in test [6], in test [7] and in test [8] was inactive.

For orientation: inhibition means the relative decrease from the control value, in per cent.
